Results filed as inconclusive are left out. Where a call stands in place of a potency, no number is given. The source made the active and inactive calls. The call rests on the fitted dose curve; in most records, active means well fitted inhibition curve with a large enough effect; inconclusive means small, poorly fitted or top-dose-only effect; inactive means no such curve, though single readings can be large or run the other way.
Potency means the concentration at half of the fitted maximal effect.

The test system of this test is Zika virus NS2B-NS3 protease (linked construct). Kind of test: Primary screen NINDS Rhodamine qHTS for Zika virus inhibitors (AID 1347160). Further: nearly all actives have a fitted effect of over 55% in size. To be noted: purified NS2B-NS3 protease, Rhodamine110 substrate fluorescence; series mostly up to 57.1 µM. In a few lines:
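Purified NS2B-NS3 protease with the NS2B hydrophilic domain joined by a flexible linker (25 nM) in 10 mM Tris-HCl pH 8.0, 0.01% Tween 20, preincubated 15 min at RT with compound; Rhodamine110 peptide substrate 1.5 µM; fluorescence change over 15 min; 4-parameter Hill fit.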
In general terms: Quantitative high-throughput screening tests each substance at several concentrations.
For `C=C1CC[C@@H]2[C@](C)(CO)[C@H](O)CC[C@@]2(C)[C@@H]1/C=C/C1=CCOC1=O`, the Potency entry was “inactive”.

For the compound `C=C1C(=O)O[C@@H]2C(OC(=O)/C(C)=C\C)/C(C)=C\C(=O)/C=C(\C)C[C@H](O)[C@@H]12` (some centres undefined), the Potency result was “inactive”.

As for `Fc1ccc(N2CCN(CCC3OCCc4ccccc43)CC2)cc1` (centres undefined), the Potency entry was “inactive”. In the case of `COc1ccc2cc3c(NC(=O)c4ccco4)nn(C)c3nc2c1`, the Potency entry is “inactive”.

For the compound `COc1ccc(CNCc2cccc3ccccc23)cc1`, the Potency result is “inactive”. Then `O=C1Nc2nc(-c3c(O)cccc3OCC3CC3)cc([C@@H]3CCCNC3)c2CO1`, with “inactive”; and `C=C(C)C(=O)O[C@H]1[C@H]2C(=C)C(=O)O[C@@H]2C[C@@H](C)[C@@H]2O[C@@H]2C(=O)[C@](C)(O)[C@@H]1OC(=O)C(=C)C`, with “inactive”. `Cn1c(CO)c(-c2ccccc2)c2cc([N+](=O)[O-])ccc21`: the Potency entry is “inactive”.

Regarding `CCCCOC(=O)NS(=O)(=O)c1sc(CC(C)C)cc1-c1ccc(Cn2ccnc2)cc1`, the Potency result is “inactive”. For `C=C1C(=O)OC2/C=C(\C)CC/C=C(\C)CC(OC(C)=O)C12` (centres undefined), the Potency result was “inactive”.

`O=C(Nc1ccc(Cl)cc1)C1CCCN(C(=O)c2cccc(-c3ccco3)c2)C1` (centres undefined): the Potency entry was “inactive”. For `CC[C@H]1CN(c2nc(N)c(C(N)=O)nc2Cl)CCN1C1CCN(Cc2ccc(Cl)cc2)CC1` the value was “inactive”; for `N#Cc1cc(C2=Nc3ccc(Br)cc3NC(=O)C2)ccn1`, “inactive”. For `COc1cc2c(cc1OCCCN1CCCC1)N=C(N)C21CCC1` the value was “inactive”; for `O=C(Nc1cccc(C(F)(F)F)c1)Nc1ccc(Br)cc1-c1nn[nH]n1`, 17.8 µM (active). As to `CC(C)C[C@@H](C(=O)N[C@@H](Cc1ccc(OCc2ccccc2)cc1)C(=O)NC(C)(C)C)N(C)Cc1ccc(C(C)(C)C)cc1`, the Potency result is “inactive”.

Take `CC(=O)O[C@@H]1[C@@H](OC(C)=O)[C@H](C)O[C@@H](O[C@H]2[C@@H]3C=CO[C@@H](O[C@@H]4O[C@H](CO)[C@@H](O)[C@H](O)[C@H]4O)[C@@H]3[C@@]3(CO)O[C@@H]23)[C@@H]1OC(=O)/C=C/c1ccccc1`: the Potency result is “inactive”.

With `COc1ccc(C2(N(C)C(=O)c3ccc(NC(=O)c4ccco4)cc3)CCOCC2)cc1`, the Potency entry was “inactive”. For `COC(=O)c1cc2c(C(F)(F)F)cc(-c3ccccc3)cc2n1O` the value was 15.8 µM (active).

For `COc1cc(F)c(F)c(Nc2ccc(I)cc2F)c1NS(=O)(=O)C1(CC(O)CO)CC1` (centres undefined), the Potency result was “inactive”. Then `C=C(C)C(=O)O[C@H]1[C@H]2C(=C)C(=O)O[C@@H]2/C=C(\CO)CC/C=C(/C=O)[C@@H]1O`, with “inactive”. For `Cn1cc(-c2ccc3c(c2)CCN3C(=O)Cc2cccc(C(F)(F)F)c2)c2c(N)ncnc21` the value was “inactive”; for `CN1CCN(c2ccc(Nc3cc(-c4cccc(-n5ccc6cc(C7CC7)cc(F)c6c5=O)c4CO)cn(C)c3=O)nc2)CC1`, “inactive”; for `O=C(NCCN1CCN(c2cccc3c2OCCO3)CC1)c1ccc(F)cc1`, “inactive”. Then `Cc1ccc(N2CCN(S(=O)(=O)N3CCCCC3)CC2)c(C)c1`, with “inactive”; and `CCCn1cc2c(nc(NC(=O)Nc3ccc(OC)cc3)n3nc(-c4ccco4)nc23)n1`, with “inactive”; and `O=S(=O)(Nc1ccccc1N1CCCCC1)c1ccc(Cl)s1`, with “inactive”. With `O=C(NCCCc1ccccc1)C1CCC(CNS(=O)(=O)c2cccc3nsnc23)CC1` (centres undefined), the Potency result was “inactive”. For `COc1c2c(c(C)c3c1C(=O)OC3)O[C@@]1(C)C[C@@H](OC(C)=O)[C@]34O[C@](OC)(CC[C@]3(C)[C@H]1C2)OC4(C)C` the value was “inactive”. As for `CCC(C)c1ccc(NC(=O)Cn2cnc3c2c(=O)n(C)c(=O)n3C)cc1` (centres undefined), the Potency result is “inactive”.

For the compound `CC1(C)CCCC2(C)C1C(=O)C=C(C(=O)O)C2(O)C(=O)O` (centres undefined), the Potency result is “inactive”.

`CCOc1ccc(Cc2nc(-c3c(C)nc4ccccn34)cs2)cc1`: the Potency entry was “inactive”. As for `Cc1cc(-c2nc3cc(F)ccc3s2)ccc1NC(=O)[C@@H](N)CCCCN`, the Potency result is “inactive”.

As for `O=c1cc(NCCCN[C@@H]2CCOc3c(Br)cc(Br)cc32)[nH]c2ccsc12`, the Potency entry is “inactive”. In the case of `CCCCNc1ncc(-c2ccc(CN3CCOCC3)cn2)c(NC2CCC(O)CC2)n1` (centres undefined), the Potency entry was “inactive”.

With `CCC(C)C(=O)O[C@H]1[C@@H](OC(=O)c2ccoc2)C[C@](C)(O)[C@]23OC(C)(C)[C@H](C[C@H](OC(=O)c4ccoc4)[C@]12COC(C)=O)[C@H]3OC(C)=O` (some centres undefined), the Potency entry was “inactive”. For `O=S(=O)(NCc1cccc2ccccc12)c1cc(Cl)c(Oc2cccc(N3CCNCC3)c2)s1` the value was “inactive”. For `C=C1CC[C@@H]2[C@](C)(CO)[C@H](O)CC[C@@]2(C)[C@@H]1C/C=C1/C(=O)OCC1O` (some centres undefined) the value was “inactive”; for `Nc1cccc(CNC(=O)c2ccc(Oc3ccc(OCc4cccc(F)c4)cc3)nc2)c1`, “inactive”.

For the origin of these results see PubChem BioAssay (NCATS).
